Measured values taken from PubChem BioAssay AID1159580 (chemical genetic matrix, 2015).
About 2,000 (36%) of roughly 5,500 compounds were called active. Inconclusive results (about 18%) are left out. Cut-off read from the data, not from the text of the source: active = normalized growth mostly below about 0.91 (no sharp cut-off); inconclusive = no clear call, values can overlap the other calls; inactive = mostly above about 0.92. The list shows a part of the results.

Experiment: chemical genetic growth profiling, strain panel (AID 1159580);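 note: tested at 20 µM; growth read once vehicle control cultures reached saturation at 30 °C; 1 = growth at the plate median or of vehicle wells; lower values mean less growth of the strain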
Details: growth OD

Measured: normalized growth

O=C1O[C@@H](CO)[C@H](O)[C@@H](O)[C@@H]1O
inactive: S. cerevisiae deletion strains, locus YJR066W, strain TOR1, active compounds read low 0.965 | S. cerevisiae deletion strains, locus YKL009W, strain mrt4, active compounds read low 1.02 | S. cerevisiae deletion strains, locus YKL068W, active compounds read low 0.999 | S. cerevisiae deletion strains, locus YKL085W, strain MDH1 (second series), active compounds read low 0.998 | S. cerevisiae deletion strains, locus YKL085W, strain MDH1, active compounds read low 0.998 | S. cerevisiae deletion strains, locus YKL160W, strain elf1, active compounds read low 1.02 | S. cerevisiae deletion strains, locus YKL190W, strain CNB1, active compounds read low 0.999 | S. cerevisiae deletion strains, locus YKR001C, strain vps1, active compounds read low 0.985 | S. cerevisiae deletion strains, locus YKR026C, strain gcn3, active compounds read low 1.01 | S. cerevisiae deletion strains, locus YKR091W, strain srl3, active compounds read low 1.01 | S. cerevisiae deletion strains, locus YLL001W, strain dnm1, active compounds read low 1.01 | S. cerevisiae deletion strains, locus YLL026W, active compounds read low 1.02 | S. cerevisiae deletion strains, locus YLL041C, strain sdh2, active compounds read low 1.02 | S. cerevisiae deletion strains, locus YLR027C, strain aat2, active compounds read low 1.02 | S. cerevisiae deletion strains, locus YLR039C, strain RIC1, active compounds read low 1.03 | S. cerevisiae deletion strains, locus YLR058C, strain SHM2, active compounds read low 1.01 | S. cerevisiae deletion strains, locus YLR102C, strain apc9, active compounds read low 1.01 | S. cerevisiae deletion strains, locus YLR113W, strain HOG1, active compounds read low 0.963 | S. cerevisiae deletion strains, locus YLR221C, strain rsa3, active compounds read low 1.01 | S. cerevisiae deletion strains, locus YLR258W, strain gsy2, active compounds read low 1.04 | S. cerevisiae deletion strains, locus YLR262C, strain YPT6 (second series), active compounds read low 1 | S. cerevisiae deletion strains, locus YLR262C, strain YPT6, active compounds read low 1.08 | S. cerevisiae deletion strains, locus YLR268W, strain sec22, active compounds read low 1.01 | S. cerevisiae deletion strains, locus YLR320W, strain mms22, active compounds read low 1.02 | S. cerevisiae deletion strains, locus YLR330W, strain CHS5, active compounds read low 1.01 | S. cerevisiae deletion strains, locus YLR342W, strain FKS1 (second series), active compounds read low 1.04 | S. cerevisiae deletion strains, locus YLR342W, strain FKS1, active compounds read low 1.03 | S. cerevisiae deletion strains, locus YLR357W, strain rsc2, active compounds read low 1.01 | S. cerevisiae deletion strains, locus YLR370C, strain arc18, active compounds read low 1.03 | S. cerevisiae deletion strains, locus YLR371W, strain rom2, active compounds read low 1.01 | S. cerevisiae deletion strains, locus YLR384C, strain iki3, active compounds read low 1.01 | S. cerevisiae deletion strains, locus YLR418C, strain cdc73, active compounds read low 1.04 | S. cerevisiae deletion strains, locus YML016C, strain PPZ1, active compounds read low 1.01 | S. cerevisiae deletion strains, locus YML032C, strain rad52, active compounds read low 0.991 | S. cerevisiae deletion strains, locus YML120C, strain ndi1, active compounds read low 1.01 | S. cerevisiae deletion strains, locus YML124C, strain tub3, active compounds read low 1 | S. cerevisiae deletion strains, locus YMR058W, strain fet3, active compounds read low 1.03 | S. cerevisiae deletion strains, locus YMR078C, strain ctf18, active compounds read low 1 | S. cerevisiae deletion strains, locus YMR125W, strain sto1, active compounds read low 1.02 | S. cerevisiae deletion strains, locus YMR129W, active compounds read low 1.02 | S. cerevisiae deletion strains, locus YMR205C, strain PFK2, active compounds read low 1.04 | S. cerevisiae deletion strains, locus YMR223W, strain ubp8, active compounds read low 1.04 | S. cerevisiae deletion strains, locus YMR231W, strain pep5, active compounds read low 1.02 | S. cerevisiae deletion strains, locus YMR307W, strain GAS1, active compounds read low 1.05 | S. cerevisiae deletion strains, locus YNL067W, strain RPL9B, active compounds read low 0.994 | S. cerevisiae deletion strains, locus YNL071W, strain lat1, active compounds read low 1.02 | S. cerevisiae deletion strains, locus YNL128W, strain TEP1, active compounds read low 1.02 | S. cerevisiae deletion strains, locus YNL183C, strain NPR1, active compounds read low 0.944 | S. cerevisiae deletion strains, locus YNL209W, strain ssb2, active compounds read low 1.03 | S. cerevisiae deletion strains, locus YNL233W, strain BNI4, active compounds read low 1 | S. cerevisiae deletion strains, locus YNL248C, strain rpa49, active compounds read low 1.06 | S. cerevisiae deletion strains, locus YNL250W, strain rad50, active compounds read low 1.05 | S. cerevisiae deletion strains, locus YNL271C, strain bni1, active compounds read low 0.993 | S. cerevisiae deletion strains, locus YNL298W, strain CLA4, active compounds read low 1.01 | S. cerevisiae deletion strains, locus YNL307C, strain MCK1, active compounds read low 1 | S. cerevisiae deletion strains, locus YNL322C, strain KRE1 (second series), active compounds read low 1 | S. cerevisiae deletion strains, locus YNR049C, strain mso1, active compounds read low 1.02 | S. cerevisiae deletion strains, locus YNR052C, strain pop2, active compounds read low 1.01 | S. cerevisiae deletion strains, locus YOL006C, strain TOP1, active compounds read low 0.992 | S. cerevisiae deletion strains, locus YOL012C, strain htz1 0.898 | S. cerevisiae deletion strains, locus YOL147C, strain pex11, active compounds read low 1 | S. cerevisiae deletion strains, locus YOR001W, strain rrp6, active compounds read low 1.01 | S. cerevisiae deletion strains, locus YOR061W, strain CKA2, active compounds read low 1 | S. cerevisiae deletion strains, locus YOR069W, strain VPS5, active compounds read low 1.01 | S. cerevisiae deletion strains, locus YOR070C, strain gyp1, active compounds read low 1.03 | S. cerevisiae deletion strains, locus YOR080W, strain dia2, active compounds read low 1.01 | S. cerevisiae deletion strains, locus YOR083W, strain WHI5, active compounds read low 0.994 | S. cerevisiae deletion strains, locus YOR106W, strain vam3, active compounds read low 1.01 | S. cerevisiae deletion strains, locus YOR136W, strain idh2, active compounds read low 0.99 | S. cerevisiae deletion strains, locus YOR144C, strain elg1, active compounds read low 1.01 | S. cerevisiae deletion strains, locus YOR184W, strain ser1, active compounds read low 1 | S. cerevisiae deletion strains, locus YOR231W, strain MKK1, active compounds read low 0.968 | S. cerevisiae deletion strains, locus YOR265W, strain rbl2, active compounds read low 1.02 | S. cerevisiae deletion strains, locus YOR270C, strain vph1, active compounds read low 1.06 | S. cerevisiae deletion strains, locus YOR290C, strain snf2, active compounds read low 1.04 | S. cerevisiae deletion strains, locus YOR316C, strain cot1, active compounds read low 1.01 | S. cerevisiae deletion strains, locus YPL051W, strain arl3, active compounds read low 1 | S. cerevisiae deletion strains, locus YPL055C, strain LGE1, active compounds read low 0.958 | S. cerevisiae deletion strains, locus YPL078C, strain atp4, active compounds read low 1.03 | S. cerevisiae deletion strains, locus YPL106C, strain sse1, active compounds read low 1.04 | S. cerevisiae deletion strains, locus YPL240C, strain hsp82, active compounds read low 1.01 | S. cerevisiae deletion strains, locus YPL241C, strain CIN2, active compounds read low 1 | S. cerevisiae deletion strains, locus YPL256C, strain CLN2, active compounds read low 0.953 | S. cerevisiae deletion strains, locus YPR119W, strain clb2, active compounds read low 1 | S. cerevisiae deletion strains, locus YPR141C, strain kar3, active compounds read low 0.989 | S. cerevisiae deletion strains, locus YPR163C, strain tif3, active compounds read low 1 | S. cerevisiae deletion strains, locus YPR167C, strain met16, active compounds read low 1.01 | S. cerevisiae deletion strains, strain wtn01, active compounds read low 0.997 | S. cerevisiae strains, strain wild type, active compounds read low 1
